# In PubChem BioAssay AID1008 (NMMLSC, 2008):
# Hit rate of the full screen: of about 190,000 compounds, about 240 (0.13%) were called active. The entries come from a sample that favours actives as a whole. Unmarked numbers belong to inactive results. Cut-off read from the data, not from the text of the source: active = inhibition above about 40%.
# Molecular target: Bcl-2-related protein A1 (Homo sapiens) (UniProt Q16548)
# Assay: inhibitors of Bim binding to Bfl-1, primary screen, biochemical, multiplexed, bead-based flow cytometry (AID 1008);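 note: 0% = wells without compound plus tracer and 100% = blocker peptide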
# Conditions: Bim-Bfl-1 binding inhibition, at 10 µM, hits give high values
# Bcl-2-related protein A1 (Homo sapiens), sequence (Q16548 whole entry, looked up): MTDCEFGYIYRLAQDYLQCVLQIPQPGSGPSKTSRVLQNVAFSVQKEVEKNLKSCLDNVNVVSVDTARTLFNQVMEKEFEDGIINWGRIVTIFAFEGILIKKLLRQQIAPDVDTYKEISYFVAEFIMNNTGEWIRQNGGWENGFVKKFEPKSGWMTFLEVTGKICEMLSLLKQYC
row,SMILES,inhibition
1,Cc1cccc(-n2c(O)c(/C=N/N3CCOCC3)c(=O)[nH]c2=S)c1,41% (active)
2,C=CCn1c(O)c(/C=N/N2CCOCC2)c(=O)[nH]c1=S,3%
3,CCOC(=O)C1(Cc2ccc(Cl)cc2)CCN(C(C)CCn2cccn2)CC1 (stereo not given),0%
4,N#Cc1ccc(Cn2cc(C(=O)c3ccco3)c3ccccc32)cc1,-4%
5,O=c1[nH]c(=S)n(C2CC2)c(O)c1/C=N/N1CCOCC1,-14%
